Experimental data reported in PubChem BioAssay AID2314 (National Center for Advancing Translational Sciences (NCATS), 2010).
In all, about 300,000 compounds went through this assay and about 37,000 (12%) were called active. No stated cut-off is given here; in the data, active means max response mostly above about 13% (no sharp cut-off); inactive means mostly below about 14%. For the sample, actives were picked, then their nearest neighbours and some compounds at random.

Assay: Cycloheximide Counterscreen for Small Molecule Inhibitors of Shiga Toxin; further: read at 38.3 µM for the half of the compounds with a filed dose; 0% is about no effect
Settings: cell reporter, cycloheximide protein synthesis inhibition counterscreen; hits give high values
For COc1cccc(Nc2ncccc2C(=O)O)c1, the max response was 48% (active). For O=C(CCN1C(=O)c2ccccc2C1=O)Nc1cccc(F)c1, the max response was -3.51% (inactive). For CC(=O)c1nn(-c2cccc(Br)c2)cc1C(=O)c1cccc2ccccc12, the max response was 4.07% (inactive). In the case of C=CCSc1nnc(N2C(=O)C(O)=C(C(=O)c3ccco3)C2c2ccc(F)cc2)s1 (stereo unspecified), the max response is reported as 1.8% (inactive). For O=C(NCCOc1ccccc1Cl)C(=O)Nc1ccccc1, the max response was -6.33% (inactive). For CCN(CC)C(=O)CSC(Nc1cccc(F)c1)=C(C#N)C#N, the max response was -0.453% (inactive). With CCOC(=O)c1nnn(-c2nonc2-n2cccc2)c1CN1CCC(C(=O)OCC)CC1 the max response was -2.67% (inactive). With CCN1CCN(C(=O)c2cc3cc4ccc(OC)cc4nc3s2)CC1 the max response was 15.1% (active). In the case of O=C(Nc1ccc(Oc2ccccc2)cc1)c1ccco1, the max response is reported as 37.5% (active). For Cc1cc(C)cc(OCC(=O)Nc2cc(NC(=O)COc3cc(C)cc(C)c3)cc(C(=O)O)c2)c1, the max response was -5.04% (inactive). In the case of CCCCC(=O)Nc1nnc(S(=O)(=O)N(C)Cc2ccco2)s1, the max response is reported as 12% (inactive). In the case of COc1cc(NC(=O)c2ccc(-c3csc(C)n3)cc2)c(OC)cc1Cl, the max response is reported as -4.02% (inactive). In the case of CCCCCC(=O)Nc1ccc(S(=O)(=O)Nc2ccc(Cl)nn2)cc1, the max response is reported as 5.65% (inactive). In the case of CC(=O)c1cccc(NC(=O)C2COc3ccccc3O2)c1 (stereo unspecified), the max response is reported as 23.2% (active). In the case of CC1CCN(C(=O)CCNC(=O)c2ccccc2)CC1, the max response is reported as 31.5% (active). With CSCCC(NC(=O)c1cc([N+](=O)[O-])cc([N+](=O)[O-])c1)c1nc2ccccc2[nH]1 (stereo unspecified) the max response was -1.41% (inactive). With COC(=O)CSc1nc(C)c2ccc(OC)cc2n1 the max response was 42.7% (active). In the case of COc1ccc(CNS(=O)(=O)c2cc(-c3cc(C)no3)ccc2C(C)C)cc1, the max response is reported as -0.908% (inactive). In the case of CC(=O)Nc1ccc(/C(C)=N/NC(=O)CN(c2ccccc2Br)S(C)(=O)=O)cc1, the max response is reported as 8.32% (inactive). With CCOc1cc(C(=O)O)ccc1OCCOc1ccccc1 the max response was -8.53% (inactive). With O=C1NC(c2cccc(Cl)c2)Nc2ccccc21 (stereo unspecified) the max response was 16% (active). With COc1ccc(OCc2n[nH]c(=S)n2N)cc1 the max response was 5.41% (inactive). With COc1ccc(/C=C/C(=O)Nc2c(C)nn(C)c2C)cc1COc1ccc(Br)cc1 the max response was -4.32% (inactive). In the case of Cc1ccccc1NC(=O)CCNS(=O)(=O)c1ccc2[nH]c(=O)oc2c1, the max response is reported as -2.26% (inactive). With COc1ccccc1OCCn1c(SCC(N)=O)nc2ccccc21 the max response was -1.3% (inactive). In the case of O=C(C1CCN(c2nnc(-n3cccc3)s2)CC1)N1CCc2ccccc2C1, the max response is reported as -2.9% (inactive). For CC(CN1CCCCC1)OC(=O)c1ccccc1Cl (stereo unspecified), the max response was 22.1% (active). In the case of COCCCNC(=S)NCCNc1nc2cc(C)c(C)cc2cc1C#N, the max response is reported as 26% (inactive). In the case of Cc1ccc(NC(=O)[C@H](Cc2ccccc2)NC(=O)C2CCNCC2)cc1, the max response is reported as -1.28% (inactive). With OC(CNCCc1ccc(Cl)cc1Cl)COc1ccccc1 (stereo unspecified) the max response was -1.8% (inactive). With O=C1/C(=C/c2cccs2)CCC1C1CCCC1 (stereo unspecified) the max response was 29.4% (active). In the case of O=C(Nc1cccn(Cc2c(Cl)cccc2Cl)c1=O)c1ccc(Cl)cc1, the max response is reported as 1.71% (inactive). In the case of COc1ccccc1NC(=O)COc1ccc(C(=O)OCC(=O)N(C(C)C)C(C)C)cc1OC, the max response is reported as -3.62% (inactive). In the case of Cc1[nH]c2c(C(=O)N3CCCC(CCC(=O)NCc4ccccc4F)C3)cccc2c1C (stereo unspecified), the max response is reported as 18.9% (active). With CCN(C(=O)CSc1nc2ccccc2n1CC)C1CCS(=O)(=O)C1 (stereo unspecified) the max response was 1.92% (inactive). With CCOC(=O)c1c(C)[nH]c(C)c1S(=O)(=O)NCCCc1ccco1 the max response was -2.93% (inactive). In the case of COc1cc(/C=C(/NC(=O)c2ccccc2)C(=O)Nc2cccc(O)c2)c([N+](=O)[O-])cc1OC, the max response is reported as -3.43% (inactive). With COc1ccc2c(c1)C(c1cccs1)=NNC(c1cccnc1)=N2 the max response was 18.1% (inactive). In the case of COCCCNC(=O)COc1cc(C)c(Cl)c(C)c1, the max response is reported as 5.62% (inactive). In the case of COC(=O)c1c(NC(=O)CN2C(=O)NC(CCc3ccccc3)C2=O)sc2c1CCCCC2 (stereo unspecified), the max response is reported as -2.51% (inactive). In the case of Cc1nn(-c2ccccc2)c(CC(C)(C)C(=O)O)c1C(=O)O, the max response is reported as -4% (inactive). In the case of COc1ccc(C/C(C)=N/NC(=O)c2ccncc2)cc1, the max response is reported as 3.76% (inactive). In the case of CCCCCn1c(=O)c(C(=O)NCc2ccccn2)c(O)c2ccccc21, the max response is reported as -1.8% (inactive). In the case of CC(C(=O)c1ccc(-c2ccccc2)cc1)[n+]1cccc(Br)c1 (stereo unspecified), the max response is reported as -1.92% (inactive). In the case of COC(=O)c1ccc(OC(=O)c2cnccn2)cc1, the max response is reported as -7.13% (inactive). With COc1ccccc1C(=O)Nn1cnnc1 the max response was -2.95% (inactive). For COc1ccc(NC(=O)CSc2nncc(=O)n2N)cc1OC, the max response was -3.35% (inactive). In the case of COc1ccccc1NC(=O)N1CCCC1C(=O)NCc1cccs1 (stereo unspecified), the max response is reported as 4.62% (inactive). For COC(=O)c1ccc(NC(=O)c2ccco2)cc1, the max response was 25.4% (active). With Cc1cccc(NC(=S)N2CCC(c3nc4ccccc4s3)CC2)c1 the max response was -8.19% (inactive). With Cc1cnc(NC(=O)c2ccccn2)s1 the max response was 26.4% (active). In the case of CNC(=O)c1c(NC(NC(=O)c2ccco2)C(=O)c2ccc(Cl)cc2)sc2c1CCCC2 (stereo unspecified), the max response is reported as -2.69% (inactive). With CN(c1ccccc1)S(=O)(=O)c1cccc(NC(=O)Cc2c(F)cccc2Cl)c1 the max response was 10.4% (inactive). For COCCNC(=O)c1ccc(S(=O)(=O)c2ccc(Cl)cc2)c(NC(C)=O)c1, the max response was -7.19% (inactive). With O=C(/C=C/c1ccc([N+](=O)[O-])o1)NNC(=O)c1ccc(F)cc1 the max response was 71.2% (active). In the case of C[n+]1cc(-c2ccccc2)oc1-c1ccccc1, the max response is reported as 52.4% (active). In the case of O=C(COc1cccc(-n2cnnn2)c1)NCCC1=CCCCC1, the max response is reported as 0.68% (inactive). In the case of O=C(COc1ccc2c(C(F)(F)F)cc(=O)oc2c1)Nc1ccc2c(c1)OCCO2, the max response is reported as 5.22% (inactive). In the case of CC(=O)Nc1ccc(NS(=O)(=O)c2ccc3c(c2)NC(=O)CC(=O)N3)cc1, the max response is reported as -2.79% (inactive). For CSc1ccc(C#N)cc1NC(=O)c1cccc(Cl)c1, the max response was -1.93% (inactive). With COc1cc(SC)ccc1C(=O)Nc1nc(C)cs1 the max response was -6.32% (inactive).
